The results in this text go back to PubChem BioAssay AID449762 (Southern Research Specialized Biocontainment Screening …, 2010).

Where “and” joins values, the source holds several entries; their conditions need not be identical. Equal values may be shown once. About 1,900 (0.58%) of roughly 330,000 compounds were called active. About 4% were inconclusive and are not listed. No stated cut-off is given here; in the data, inconclusive means inhibition above about 70% without an active follow-up result; inactive means below that. Not all results are given here. Entries with a potency or affinity are not part of this list.

A short description of the test: M. tuberculosis growth inhibition, HTS (AID 449762).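 Further: bacterial growth assessed after seven days of incubation.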 Conditions: M. tuberculosis H37Rv growth inhibition, 7H9 media; at 25 µM; active compounds read high.
By inhibition is commonly meant the relative decrease from the control value, in per cent. In the case of `NS(=O)(=O)c1cccc(NC(=O)CCS(=O)(=O)c2ccc(Cl)cc2)c1`, the inhibition was -6.68% (inactive).
The result for `COc1cccc(NC(=S)N2CCN(c3ccc([N+](=O)[O-])cc3)CC2)c1` reads 0.58% (inactive); that for `O=C(Nc1ccccc1OCc1ccccc1)c1ccccc1Br`, 12.7% (inactive); that for `COc1cc(C(N)=O)cc(Br)c1OCc1ccccc1`, -3.08% (inactive).
The result for `Cn1c(SCc2cccc(F)c2)nnc1-c1ccncc1` reads -10.7% (inactive); that for `NC1=NC(c2ccccc2Cl)n2c(nc3ccccc32)N1` (stereo not drawn), -5.58% (inactive); that for `NC1=NC(c2ccc(Cl)cc2)n2c(nc3ccccc32)N1` (stereo not drawn), -2.59% (inactive).
The result for `Cc1ccc(OCCNC(=O)CNC(=O)c2ccc(Cl)c([N+](=O)[O-])c2)cc1` reads -8.16% (inactive); that for `CC1CCCC(C)N1C(=O)CN1c2cccc3cccc(c23)S1(=O)=O` (stereo not drawn), -12.9% (inactive).
For `CC(C)NCc1nnc(-c2ccc(Cl)cc2)o1`, the inhibition is 0.17% (inactive).
Under `CCOC(=O)N1CCN(Cc2nc(N)nc(Nc3ccc(Cl)cc3)n2)CC1` stands -0.66% (inactive); under `Cc1cc(OCC(=O)O)c2cccc(C)c2n1`, -5.96% (inactive); under `Cc1cc(OCC(=O)O)c2ccccc2n1`, -2.82% (inactive).
Under `CCOc1ccc(S(=O)(=O)NCc2cccnc2)cc1NC(=O)c1ccccc1F` stands -11.4% (inactive).
For the compound `C=CCc1cc(C)ccc1OCCOCCn1ccnc1`, the inhibition was -4.55% (inactive).
Regarding `C#CC1CCCCC1NC(=O)Nc1cnccc1C(F)(F)F` (stereo not drawn), the inhibition was -0.16% (inactive).
The result for `CN(C)C(=O)Nc1cccc(OC(=O)N(C)C)c1` reads -2.5% (inactive); that for `CN(C)C(=O)Oc1cccc([N+](C)(C)C)c1`, -1.23% (inactive) and -1.63% (inactive); that for `NC(=S)N=Nc1c(O)n(CCCl)c2ccc(Br)cc12`, -8.7% (inactive).
With `O=C(CNC(=S)N(Cc1ccccc1)Cc1cccnc1)NC1CCCC1`, the inhibition is -0.51% (inactive).
The result for `CCOc1ccc2nc(SCC(=O)Nc3ccc(S(=O)(=O)N4CCCC4)cc3)c(C)cc2c1` reads 1.42% (inactive).
`COC(=O)N/N=C/c1ccc([N+](=O)[O-])s1`: the inhibition is -5.28% (inactive).
For the compound `N/C(=N\O)c1ccc([N+](=O)[O-])s1`, the inhibition was 0.15% (inactive).
Under `COCCn1c(Cc2ccccc2)nnc1SCC(=O)NC1CCCCC1` stands -4.27% (inactive).
The result for `Cc1ccc(C2=NCC(=O)N(CC(=O)N3CCCCC3)c3sc(C)c(C)c32)cc1` reads 3.22% (inactive); that for `O=C(NCC1(c2ccccc2)CCCC1)c1ccccc1`, 3.79% (inactive); that for `CCOC(=O)C(C)Sc1nc2c(c(-c3cccs3)c1C#N)CCC2` (stereo not drawn), 57.8% (inactive).
For the compound `COC(=O)CSc1nc(-c2cccs2)ccc1C#N`, the inhibition is 14% (inactive).
